G9a inh: qHTS Assay for Inhibitors of Histone Lysine Methyltransferase G9a; Histone-lysine N-methyltransferase EHMT2 (Homo sapiens), Q96KQ7; G9a H3K9 monomethylation, AlphaScreen, 2 h; Potency, µM (series often up to 102 µM), without a hit: at the highest dose activity, negative = inhibition, usual class: inhibitors; 8.8% of 350,000 active; AID 504332, 2011; further: potency means the concentration at half of the fitted maximal effect; on the % scale 0 is the no-effect control and ±100 the full control effect; nearly all actives have a fitted effect of over 75% in size
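G9a (20 nM) was preincubated 15 min with compound, then reacted 2 h at room temperature with 500 nM biotin-H3K9 peptide and 20 µM SAM. Monomethyl-H3K9 detected by AlphaScreen using anti-H3K9me1 antibody.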
JMJD2A Tudor: qHTS Assay for Inhibitors of JMJD2A-Tudor Domain. 4.4% of 390,000 active. Lysine-specific demethylase 4A (Homo sapiens), O75164. Potency, µM (top dose mostly 114 µM), for the others: top-dose activity change, negative = inhibition, actives largely listed as inhibitors. AlphaScreen JMJD2A-Tudor / H3K4me3 peptide binding; further: potency means the concentration at half of the fitted maximal effect; on the % scale 0 is the no-effect control and ±100 the full control effect; nearly all actives have a fitted effect of over 50% in size
BAZ2B block: qHTS Assay for Inhibitors of BAZ2B; AlphaScreen BAZ2B-H3K14Ac peptide displacement; AID 504333, 2011; 4.4% of 360,000 active; Potency, µM (series often up to 114 µM), for the others: at the top dose activity change, negative = inhibition, hits mostly inhibitors; further: potency means the concentration at half of the fitted maximal effect; on the % scale 0 is the no-effect control and ±100 the full control effect; nearly all actives have a fitted effect of over 60% in size
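Multi-concentration screen (max 110 uM) measuring displacement of acetylated histone H3 peptide from BAZ2B by AlphaScreen, using 50 nM protein, 50 nM peptide and 10 ug/mL streptavidin donor plus Ni-chelate acceptor beads.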
PLK1 PBD block: qHTS for Inhibitors of PLK1-PDB (polo-like kinase 1 - polo-box domain): Primary Screen. Potency, µM, without a hit: max response, negative = inhibition, hits mostly inhibitors. Serine/threonine-protein kinase PLK1 (Homo sapiens), P53350. 2.8% of 360,000 active. Plk1 PBD binding of FITC phosphopeptide, fluorescence polarization. AID 720504, 2013; further: potency means the concentration at half of the fitted maximal effect; series mostly up to about 57 µM; on the % scale 0 is the no-effect control and ±100 the full control effect; nearly all actives have a fitted effect of over 65% in size
Target sequence (P53350 whole entry, looked up, the tested form may be a part): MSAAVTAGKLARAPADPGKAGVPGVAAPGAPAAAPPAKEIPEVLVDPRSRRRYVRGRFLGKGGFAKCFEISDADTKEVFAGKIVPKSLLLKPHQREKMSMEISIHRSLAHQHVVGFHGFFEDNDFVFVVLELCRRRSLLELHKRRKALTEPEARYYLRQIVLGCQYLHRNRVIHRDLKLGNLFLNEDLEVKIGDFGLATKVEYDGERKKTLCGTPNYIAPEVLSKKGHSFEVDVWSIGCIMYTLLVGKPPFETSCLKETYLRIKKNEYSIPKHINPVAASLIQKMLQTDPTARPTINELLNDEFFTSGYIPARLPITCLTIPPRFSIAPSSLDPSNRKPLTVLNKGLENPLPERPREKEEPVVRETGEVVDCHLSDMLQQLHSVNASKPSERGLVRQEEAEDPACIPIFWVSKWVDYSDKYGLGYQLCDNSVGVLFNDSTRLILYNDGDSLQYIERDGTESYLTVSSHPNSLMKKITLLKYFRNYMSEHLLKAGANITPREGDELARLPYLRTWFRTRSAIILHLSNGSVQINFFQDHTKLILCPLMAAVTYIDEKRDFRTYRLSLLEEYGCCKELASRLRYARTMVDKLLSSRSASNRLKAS
HP1b chromo inh: HTS for Inhibitors of HP1-beta Chromodomain Interactions with Methylated Histone Tails | Chromobox protein homolog 1 (Homo sapiens), P83916 | AlphaScreen HP1-beta / biotin-H3K9me3 peptide binding | Potency, µM (titrated, usually from 114 µM), for inactives: top-dose activity change, negative = inhibition, actives largely listed as inhibitors | 0.56% of 390,000 active | AID 540317, 2011; further: potency means the concentration at half of the fitted maximal effect; nearly all actives have a fitted effect of over 70% in size
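Compound inhibition of the preformed complex between 50 nM HP1-beta and 50 nM biotinylated H3K9me3 peptide was read by AlphaScreen. Buffer was PBS pH 7.4 with 0.01% Tween-20. Incubations ran 30 min at room temperature, with 10 ug/mL donor/acceptor beads.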
Sfp inh: qHTS Assay for Inhibitors of Bacillus subtilis Sfp phosphopantetheinyl transferase (PPTase). 4'-phosphopantetheinyl transferase ffp (Bacillus subtilis), Q9F4F7. AID 1490, 2009. 3.5% of 310,000 active. Biochemical Sfp PPTase activity, qHTS. Potency, µM, without a hit: largest response in the series, negative = inhibition, actives largely listed as inhibitors;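 further: the enzyme is Sfp with the accession as filed and its product quenches rhodamine fluorescence; potency means the concentration at half of the fitted maximal effect; 0% = enzyme reaction without inhibitor and -100% = no enzyme wells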
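Reaction rates are the 30-min fluorescence difference (ex 525, em 598 nm) in wells containing 15 nM Sfp, 5 uM rhodamine-CoA and 12.5 uM BHQ-2-YbbR at pH 7.6 with 10 mM MgCl2.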
12-hLO 8HQ R1: Cuvette-Based Assay for Inhibitors of 12-hLO (12-human lipoxygenase): 8HQ Series - Round 1; purified 12-hLO, cuvette UV 234 nm product formation; shares compounds with BAZ2B block; Potency, µM, actives largely listed as inhibitors; 60% of 35 active; AID 2163, 2009;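 active means compounds that slowed 12-hLO product formation enough to yield a measured IC50 potency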
KDM4E inh: Inhibitors of Human Jumonji Domain Containing 2E (JMJD2E): 8HQs - Round 1. shares compounds with BAZ2B block. 89% of 130 active. Potency, µM (series often up to 57 µM), without a hit: at the top dose activity, negative = inhibition, hits mostly inhibitors. JMJD2E demethylase, FDH-coupled NADH fluorescence (FDH is formaldehyde dehydrogenase)
ME-1 growth: qHTS Assay for Compounds Blocking the Interaction Between CBF-beta and RUNX1 for the Treatment of Acute Myeloid Leukemia: ME-1 cellular proliferation | shares compounds with BAZ2B block | Potency, µM (highest dose often 56.1 µM), for the others: at the highest dose activity change, negative = inhibition, hits mostly inhibitors | 20% of 140 active | ME-1 cell proliferation, ATP luminescence, 48 h | AID 504370, 2011
An asterisk follows results filed as active; [ ] = remark or other dose. Most compounds without a hit are left out; they make up all but 12% or so of the library. Unless noted, the call rests on the fitted dose curve; in most records, active means well fitted curve in the direction sought with a large enough effect; inconclusive means small, poorly fitted or top-dose-only effect, or another doubt; inactive means no such curve, though single readings can be large; an effect the other way counts as inactive or inconclusive.

CC(=O)NC(c1ccco1)c1cc(Cl)c2cccnc2c1O (stereo unspecified) was read as G9a inh 14%[12.7 µM], BAZ2B block 32µM*, 12-hLO 8HQ R1 3µM* and KDM4E inh 32µM*.
Cc1ccc(C(=O)C2=C(O)C(=O)N(Cc3cccnc3)C2c2cccc([N+](=O)[O-])c2)o1 (stereo unspecified) was read as JMJD2A Tudor inconclusive, BAZ2B block inconclusive, PLK1 PBD block -13%, HP1b chromo inh 10% and Sfp inh 0%.
CCC(=O)NC(c1ccco1)c1cc(Cl)c2cccnc2c1OC (stereo unspecified) was read as G9a inh -23%[12.7 µM], JMJD2A Tudor -13%, BAZ2B block -2%, HP1b chromo inh 27%, 12-hLO 8HQ R1 inactive and KDM4E inh 32µM*.
For O=c1c(-c2cc(O)c(O)c(O)c2)coc2cc(O)c(O)c(O)c12 the results were G9a inh -147%[2.33 µM], Sfp inh -92% and ME-1 growth 16%.
For Nc1cccc(N)c1 the results were ME-1 growth -2%.
Screening CCNc1cccc(S(=O)(=O)N2CCCN(S(=O)(=O)c3ccc4c(c3)OCCO4)CC2)c1 returned JMJD2A Tudor -22%.
Screening CC(=O)NC(c1ccco1)c1cc(Cl)c2ccc(N(C)C)nc2c1O (stereo unspecified) returned G9a inh inconclusive, BAZ2B block 50µM*, 12-hLO 8HQ R1 inactive and KDM4E inh 20µM*.
For COc1ccc(CN(Cc2ccccc2)C(C)=O)cc1COc1ccc(NC(C)=O)cc1 the results were JMJD2A Tudor -18% and HP1b chromo inh 36%.
CC(C)(CNC(=O)Cc1ccc(Br)cc1)N1CCOCC1 was read as G9a inh 20%, JMJD2A Tudor -6%, BAZ2B block -12%, PLK1 PBD block -9%, HP1b chromo inh 8% and Sfp inh 10%.
`CCC(=O)NC(c1cc(Cl)c2cccnc2c1O)c1cccn1C` (stereo unspecified) gave JMJD2A Tudor inconclusive, 12-hLO 8HQ R1 3.8µM* and KDM4E inh 16%.
`O=[N+]([O-])c1ccc(O)c(/C=N/NC2=NS(=O)(=O)c3ccccc32)c1` gave G9a inh inconclusive, JMJD2A Tudor 20µM*, BAZ2B block 1.8µM*, PLK1 PBD block 11%, HP1b chromo inh 42%, Sfp inh 29% and ME-1 growth inconclusive.
`c1cnc2c(c1)ccc1cccnc12` gave G9a inh 13µM*, JMJD2A Tudor 7.9µM*, BAZ2B block 1.6µM*, PLK1 PBD block -27%, HP1b chromo inh 31%, Sfp inh 2.5µM* and ME-1 growth 8.9µM*.
`Nc1nc(-c2ccccc2)c(N=Nc2ccccc2Cl)s1` gave G9a inh 10µM*, JMJD2A Tudor 13µM*, BAZ2B block 10µM*, PLK1 PBD block -5%, HP1b chromo inh 18µM*, Sfp inh -3% and ME-1 growth -14%[25.6 µM].
Screening Cc1nonc1NC(=O)CSc1nc2ccccc2[nH]1 returned G9a inh -31%, JMJD2A Tudor -8%, BAZ2B block -15%, PLK1 PBD block -8%, HP1b chromo inh 22% and Sfp inh 8%.
`CN=c1scc(-c2ccccc2F)n1/N=C/c1ccc(O)c(O)c1O` gave G9a inh 13µM*, JMJD2A Tudor 32µM*, BAZ2B block 7.9µM*, PLK1 PBD block 5.3µM*, HP1b chromo inh 28µM*, Sfp inh 3.2µM* and ME-1 growth 4.5µM*.
For O=C(O)C(S)[C@@H](S)C(=O)O (stereo partly specified) the results were G9a inh inconclusive and Sfp inh -90%.
For Cc1nc2ccc(NC(=S)N3CCOCC3)cc2nc1C the results were G9a inh 45µM*, JMJD2A Tudor -16%, BAZ2B block -30%, PLK1 PBD block -12%, HP1b chromo inh 41%, Sfp inh -18% and ME-1 growth -14%.
CC(=O)NC(c1ccco1)c1cc(Br)c2cccnc2c1O (stereo unspecified) was read as G9a inh 8%[12.7 µM], BAZ2B block 28µM*, 12-hLO 8HQ R1 2µM* and KDM4E inh 29µM*.
CC(c1ccncn1)N(C)Cc1nc(-c2ccc(C(F)(F)F)cc2)no1 (stereo unspecified) was read as G9a inh 15%, JMJD2A Tudor 5%, BAZ2B block 39%, PLK1 PBD block 1%, HP1b chromo inh 40% and Sfp inh 14%.
For CCO/C=N/Nc1nc(C(F)(F)F)nc2c1cnn2Cc1ccccc1 the results were G9a inh -7%[2.33 µM], JMJD2A Tudor inconclusive, BAZ2B block -12%, PLK1 PBD block -3%, HP1b chromo inh -2% and Sfp inh 25%.
Nc1nc(-c2ccccc2)c(N=Nc2cccc3ccccc23)s1 was read as G9a inh 10µM*, JMJD2A Tudor 11µM*, BAZ2B block 8.9µM*, PLK1 PBD block 3%, HP1b chromo inh inconclusive, Sfp inh 13% and ME-1 growth -10%[25.6 µM].
`CCNC(=O)C1CCCN(C(=O)c2cccc(C#N)c2)CC1` (stereo unspecified) gave PLK1 PBD block 1%.

Source: PubChem
